Inconclusive results are not listed. A call without a number means that no potency is given here. Unmarked numbers belong to inactive results. The source made the active and inactive calls. The call rests on the fitted dose curve; in most records, active means well fitted inhibition curve with a large enough effect; inconclusive means small, poorly fitted or top-dose-only effect; inactive means flat fitted curve, though single readings scatter.
Each compound was assayed against Glutathione peroxidase 1 (Homo sapiens) (UniProt P07203) (assay: Primary qHTS Assay for Inhibitors of Recombinant Selenoprotein Glutathione Peroxidase 1 (GPX1) (AID 1845191; further: nearly all actives have a fitted effect of over 65% in size)). Settings: recombinant GPX1, GR-coupled NADPH fluorescence, 15 min; series mostly up to 48.8 µM; activity, negative = inhibition: at the top concentration.
Outline: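 10 nM GPX1 + cpd, 30 min RT; start w/ 1 mM GSH, 0.5 mM cumene hydroperoxide, 0.5 mM NADPH, 100 nM GR, 0.01% BSA; buffer 50 mM Tris-HCl pH 7.5, 2 mM EDTA, 150 mM NaCl; Fl 340/450, 0 & 15 min.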
Potency means the concentration at half of the fitted maximal effect.

Sequence of Glutathione peroxidase 1 (Homo sapiens) (P07203 whole entry, looked up): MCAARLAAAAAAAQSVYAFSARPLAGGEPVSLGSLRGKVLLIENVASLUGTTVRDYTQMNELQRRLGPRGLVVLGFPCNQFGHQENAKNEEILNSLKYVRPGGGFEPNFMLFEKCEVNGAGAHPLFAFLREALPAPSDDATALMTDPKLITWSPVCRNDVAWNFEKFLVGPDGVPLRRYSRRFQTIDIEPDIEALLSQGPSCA

Compound	activity, negative = inhibition	outcome	Potency
CC(C)(C)C(O)/C=C/c1ccc2c(c1)OCO2 (centres undefined)	2.43%	–	–
CC(C)NCCCC1(C(N)=O)c2ccccc2-c2ccccc21	–	inactive	–
Cc1ccc(/C=N/n2c(-c3ccccc3)csc2=S)cc1	–	inactive	–
CC(=O)N[C@@H](CCC(N)=O)C(=O)O	-8.38%	–	–
CCn1ccc(NS(=O)(=O)c2ccc(N)cc2)nc1=O	–	inactive	–
O=C(CS(=O)Cc1ccco1)NC/C=C\COc1cc(CN2CCCCC2)ccn1 (centres undefined)	–	–	18 µM (active)
CC(=O)[C@@]1(O)CC[C@H]2[C@@H]3C[C@H](C)C4=CC(=O)CC[C@]4(C)[C@H]3CC[C@@]21C	–	inactive	–
CN1C(=O)CC(C)(c2ccccc2)C1=O (centres undefined)	–	inactive	–
N#Cc1cc(NC(=O)C(=O)O)c(Cl)c(NC(=O)C(=O)O)c1	–	inactive	–
CCOC(=O)c1ccc(NC(=O)CN2CCCCC2)cc1	-11.4%	–	–
Cc1ccccc1N1CCN(CCc2nnc3n2CCCC3)CC1	3.61%	–	–
CC(C)(C)NCC(O)COc1ccccc1OCC1CCCO1 (centres undefined)	-17.4%	–	–
CC(=O)Oc1ccc(C2(c3ccc(OC(C)=O)cc3)Oc3ccccc3NC2=O)cc1	–	inactive	–
Brc1ccc([C@H]2CN3CCSC3=N2)cc1	–	–	inactive
O=C(O)[C@@H](O)[C@H](O)[C@H](O)[C@@H](O)C(=O)O	1.63%	–	–
C/C(=C1\CCOC(=O)S1)N(C=O)Cc1cnc(C)nc1N	–	inactive	–
CC(C)(C)CC(=O)OCC(=O)[C@@]1(O)CC[C@H]2[C@@H]3CCC4=CC(=O)C=C[C@]4(C)[C@H]3[C@@H](O)C[C@@]21C	-9.49%	–	–
CCN(CC)CC(=O)Nc1c(C)cccc1C(=O)OC	-9.23%	–	–
O=[N+]([O-])c1cncn1CCN1CCOCC1	–	inactive	–

Source: PubChem BioAssay (NCATS)
